This passage reports growth inhibition results from PubChem BioAssay (NCI).

The panel holds about 79,000 compounds, 15% with a hit somewhere; the sample as a whole holds those more often. Active and inactive are the calls of the source. Cut-off read from the data, not from the text of the source: active = growth inhibition above about 70%; inactive = the rest.

A short description of the test: NCI Yeast Anticancer Drug Screen. Data for the mlh1 strain (AID 171).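 Note: 0% = growth of vehicle-treated control cultures of the same strain.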 As to conditions: S. cerevisiae mlh1 strain growth inhibition, stronger effect = higher value. How it is done: Growth inhibition of yeast strains with defined genetic alterations is measured as a screen for potential anti-cancer activity. Selected strains with alterations in DNA damage repair or cell cycle control were exposed to compounds and growth inhibition was measured relative to vehicle treated controls. The strain used in this assay is mlh1

Consider `O=C(/C=C\c1cccc(C(F)(F)F)c1)c1ccccc1`, for which the growth inhibition was -2% (inactive) (at 1.2 µM); -2% (inactive) (at 3.7 µM); -2% (inactive) (at 11.0 µM); -3% (inactive) (at 33.0 µM); -1% (inactive) (at 100.0 µM).

Consider `C#CCN(Cc1ccc2nc(N)[nH]c(=O)c2c1)c1ccc(C(=O)NC(CCC(=O)O)C(=O)O)cc1` (stereo not given), for which the growth inhibition runs as follows: (at 1.2 µM) 14% (inactive); (at 3.7 µM) 14% (inactive); (at 11.0 µM) 19% (inactive); (at 33.0 µM) 41% (inactive); (at 100.0 µM) 55% (inactive).

As to `CCC(C)OC(=O)Nc1ccc(C)c(NC(=O)OC(C)CC)c1` (stereo not given), the growth inhibition (at 1.2 µM) is -1% (inactive); the growth inhibition (at 3.7 µM) was -3% (inactive); the growth inhibition (at 11.0 µM) is -5% (inactive); the growth inhibition (at 33.0 µM) was 2% (inactive); the growth inhibition (at 100.0 µM) is 96% (active).

In the case of `COc1ccc(C(=O)C(CN(C)C)CN(C)C)cc1`, the growth inhibition was -32% (inactive) (at 1.2 µM); -15% (inactive) (at 3.7 µM); -13% (inactive) (at 11.0 µM); 4% (inactive) (at 33.0 µM); 74% (active) (at 100.0 µM).

As for `CC(C)(C)C1=CC(=CC=C2C=CN(CCCCCCCCCCCO)C=C2)C=C(C(C)(C)C)C1=O`, the growth inhibition (at 1.2 µM) was -3% (inactive); the growth inhibition (at 3.7 µM) is 0% (inactive); the growth inhibition (at 11.0 µM) is 99% (active); the growth inhibition (at 33.0 µM) is 99% (active); the growth inhibition (at 100.0 µM) is 98% (active).

Turning to `CCOC(=O)c1[nH]cc(C)c1-c1cccn1-c1ccc(Cl)cc1[N+](=O)[O-]`, the growth inhibition by setting is: (at 1.2 µM) 17% (inactive); (at 3.7 µM) 22% (inactive); (at 11.0 µM) 27% (inactive); (at 33.0 µM) 55% (inactive); (at 100.0 µM) 96% (active).

With `NNC(=O)CCc1cc2ccccc2c2ccccc12`, the growth inhibition is, setting by setting: (at 1.2 µM) -13% (inactive); (at 3.7 µM) -6% (inactive); (at 11.0 µM) -3% (inactive); (at 33.0 µM) 38% (inactive); (at 100.0 µM) 99% (active).

Turning to `O=[N+]([O-])c1ccc(N/N=C/Cc2ccccc2)c([N+](=O)[O-])c1`, the growth inhibition (at 1.2 µM) was -4% (inactive); the growth inhibition (at 3.7 µM) was -5% (inactive); the growth inhibition (at 11.0 µM) was 0% (inactive); the growth inhibition (at 33.0 µM) was 6% (inactive); the growth inhibition (at 100.0 µM) was 11% (inactive).
